Measurements published in article PMC7862700, “An all-to-all approach to the identification of sequence-specific readers for epigenetic DNA modifications on cytosine”.

Key:
Assay in all cases: DAPPL (digital affinity profiling via proximity ligation, sequencing); 10 mM Tris-HCl pH 7.5, 50 mM NaCl, 1 mM DTT, 4% glycerol, room temperature, 30 min; GST-TFs on glutathione beads, 16-mer random dsDNA library, 0.1% formaldehyde crosslink after washing; high values mean tight binding
Details in all cases: protein: recombinant; tags: N-terminal GST; dsDNA, one strand shown
FLI1 = molecular target: T1, FLI1 (Homo sapiens, UniProt Q01543 1-452)
T1 sequence: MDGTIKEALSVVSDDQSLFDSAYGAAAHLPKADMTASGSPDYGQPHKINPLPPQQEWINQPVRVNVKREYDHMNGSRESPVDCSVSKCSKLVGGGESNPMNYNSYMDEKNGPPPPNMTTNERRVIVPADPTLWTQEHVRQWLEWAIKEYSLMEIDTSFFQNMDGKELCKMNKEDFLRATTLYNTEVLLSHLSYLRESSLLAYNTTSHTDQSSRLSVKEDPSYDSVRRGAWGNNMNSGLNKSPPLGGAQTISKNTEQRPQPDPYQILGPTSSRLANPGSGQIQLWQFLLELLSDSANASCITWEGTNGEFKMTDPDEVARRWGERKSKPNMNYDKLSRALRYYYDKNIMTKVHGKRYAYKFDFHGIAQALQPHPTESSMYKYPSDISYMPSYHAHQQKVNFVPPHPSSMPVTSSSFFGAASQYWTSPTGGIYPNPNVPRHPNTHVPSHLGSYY
Outline: (§1)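 Sequencing on an Illumina NextSeq500 followed washing, crosslinking with 0.1% formaldehyde, proximity ligation (BsaI/T4 ligase, 1 h, 37 °C) and PCR amplification of pools that had been incubated for 30 min at room temperature with 200 nmole of a random double-stranded 16-mer DNA library in Tris/NaCl/DTT/glycerol buffer. Each pool held DNA-barcoded human transcription factors, expressed in yeast as GST fusions and captured on glutathione beads, plus a tag-only sample. Binding signal is a hexamer's read frequency for a factor divided by its frequency in the tag-only sample.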

GABPA = molecular target: T2, GABPA (Homo sapiens, UniProt Q06546 1-454)
T2 sequence: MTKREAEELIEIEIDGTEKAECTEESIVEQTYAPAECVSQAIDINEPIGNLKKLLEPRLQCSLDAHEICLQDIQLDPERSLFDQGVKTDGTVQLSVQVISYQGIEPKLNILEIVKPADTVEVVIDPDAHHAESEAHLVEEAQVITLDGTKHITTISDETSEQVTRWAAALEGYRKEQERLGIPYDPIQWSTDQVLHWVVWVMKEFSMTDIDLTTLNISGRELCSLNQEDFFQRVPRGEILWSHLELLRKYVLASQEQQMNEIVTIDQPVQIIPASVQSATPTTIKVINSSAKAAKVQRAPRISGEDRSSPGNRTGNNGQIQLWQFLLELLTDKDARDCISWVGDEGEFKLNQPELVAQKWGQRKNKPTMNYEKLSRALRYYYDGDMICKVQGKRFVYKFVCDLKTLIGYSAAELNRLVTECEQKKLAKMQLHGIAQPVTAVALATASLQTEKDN
Outline: as §1

ELF1 = ELF1 (Homo sapiens, UniProt P32519 1-619)
Sequence of ELF1 (P32519 whole entry): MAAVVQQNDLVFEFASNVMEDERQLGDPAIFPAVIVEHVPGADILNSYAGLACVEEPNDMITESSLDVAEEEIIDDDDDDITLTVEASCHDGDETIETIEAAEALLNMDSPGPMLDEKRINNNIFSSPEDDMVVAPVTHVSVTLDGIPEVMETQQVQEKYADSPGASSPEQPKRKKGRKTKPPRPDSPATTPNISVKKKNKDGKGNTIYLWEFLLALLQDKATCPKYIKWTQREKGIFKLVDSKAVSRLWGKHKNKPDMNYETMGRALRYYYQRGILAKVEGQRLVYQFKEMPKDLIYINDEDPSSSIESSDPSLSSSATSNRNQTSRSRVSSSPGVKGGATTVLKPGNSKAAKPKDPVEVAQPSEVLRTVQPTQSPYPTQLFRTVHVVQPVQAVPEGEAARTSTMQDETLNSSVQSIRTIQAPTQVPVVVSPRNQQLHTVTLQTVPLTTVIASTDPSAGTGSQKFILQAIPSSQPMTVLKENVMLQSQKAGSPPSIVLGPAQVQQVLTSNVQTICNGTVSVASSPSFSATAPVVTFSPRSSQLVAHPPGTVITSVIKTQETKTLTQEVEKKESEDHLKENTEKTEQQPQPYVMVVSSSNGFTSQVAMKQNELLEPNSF
Outline: as §1

EHF = molecular target: T3, EHF (Homo sapiens, UniProt Q9NZC4 1-300)
T3 sequence: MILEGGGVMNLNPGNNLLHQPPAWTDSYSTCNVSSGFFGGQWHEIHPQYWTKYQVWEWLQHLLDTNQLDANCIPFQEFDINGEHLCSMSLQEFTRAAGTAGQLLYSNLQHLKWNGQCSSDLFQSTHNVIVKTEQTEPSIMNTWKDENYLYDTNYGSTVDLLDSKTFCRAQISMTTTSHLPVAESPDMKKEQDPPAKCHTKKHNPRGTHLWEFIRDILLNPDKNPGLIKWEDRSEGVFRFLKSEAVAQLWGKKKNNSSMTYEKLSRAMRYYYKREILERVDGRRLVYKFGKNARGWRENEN
Outline: as §1

SPIB = SPIB (Homo sapiens, UniProt Q01892 1-262)
Sequence of SPIB (Q01892 whole entry): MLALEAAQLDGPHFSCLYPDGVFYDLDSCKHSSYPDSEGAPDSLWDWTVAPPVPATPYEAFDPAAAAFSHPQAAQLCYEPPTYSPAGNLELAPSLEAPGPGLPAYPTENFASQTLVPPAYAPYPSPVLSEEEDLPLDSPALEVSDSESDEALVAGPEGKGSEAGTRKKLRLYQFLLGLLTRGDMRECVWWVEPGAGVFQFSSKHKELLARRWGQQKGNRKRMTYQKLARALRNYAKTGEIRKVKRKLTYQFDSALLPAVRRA
Outline: as §1

ELK3 = molecular target: T4, ELK3 (Homo sapiens, UniProt P41970 1-407)
T4 sequence: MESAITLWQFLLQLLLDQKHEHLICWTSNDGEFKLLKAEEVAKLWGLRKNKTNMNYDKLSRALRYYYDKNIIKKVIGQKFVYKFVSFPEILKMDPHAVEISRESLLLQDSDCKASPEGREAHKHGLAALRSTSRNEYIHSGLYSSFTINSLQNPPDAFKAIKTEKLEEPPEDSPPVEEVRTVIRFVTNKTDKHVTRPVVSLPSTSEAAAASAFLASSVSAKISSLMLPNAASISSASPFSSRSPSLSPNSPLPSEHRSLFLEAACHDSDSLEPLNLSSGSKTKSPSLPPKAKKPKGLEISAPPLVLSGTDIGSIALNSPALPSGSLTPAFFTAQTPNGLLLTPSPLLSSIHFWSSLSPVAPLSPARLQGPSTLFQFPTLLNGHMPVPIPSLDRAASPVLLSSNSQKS
Outline: as §1

ETV5 = ETV5 (Homo sapiens, UniProt P41161 1-510)
Sequence of ETV5 (P41161 whole entry): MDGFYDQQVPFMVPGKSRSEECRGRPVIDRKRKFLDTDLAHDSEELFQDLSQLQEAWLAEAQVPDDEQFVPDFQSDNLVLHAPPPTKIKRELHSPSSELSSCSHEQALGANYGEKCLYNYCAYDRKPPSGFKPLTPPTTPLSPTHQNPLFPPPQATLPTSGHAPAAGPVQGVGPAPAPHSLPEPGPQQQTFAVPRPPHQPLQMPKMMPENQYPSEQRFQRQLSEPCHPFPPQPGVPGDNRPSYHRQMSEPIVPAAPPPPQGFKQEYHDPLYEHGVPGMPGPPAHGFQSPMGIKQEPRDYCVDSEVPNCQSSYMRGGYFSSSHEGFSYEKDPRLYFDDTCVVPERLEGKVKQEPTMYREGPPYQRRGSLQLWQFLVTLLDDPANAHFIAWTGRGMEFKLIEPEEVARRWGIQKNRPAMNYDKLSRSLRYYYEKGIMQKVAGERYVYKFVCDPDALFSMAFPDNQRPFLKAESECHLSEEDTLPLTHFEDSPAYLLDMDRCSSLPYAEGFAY
Outline: as §1

SPIC = molecular target: T5, SPIC (Homo sapiens, UniProt Q8N5J4 1-248)
T5 sequence: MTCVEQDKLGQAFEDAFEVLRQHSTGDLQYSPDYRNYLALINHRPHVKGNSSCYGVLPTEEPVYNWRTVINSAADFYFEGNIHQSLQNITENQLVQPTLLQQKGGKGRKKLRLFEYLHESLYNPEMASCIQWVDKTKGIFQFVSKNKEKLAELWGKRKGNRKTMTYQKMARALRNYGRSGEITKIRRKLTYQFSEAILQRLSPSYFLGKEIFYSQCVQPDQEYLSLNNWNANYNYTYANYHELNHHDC
Outline: as §1

ELF4 = ELF4 (Homo sapiens, UniProt Q99607 1-663)
Sequence of ELF4 (Q99607 whole entry): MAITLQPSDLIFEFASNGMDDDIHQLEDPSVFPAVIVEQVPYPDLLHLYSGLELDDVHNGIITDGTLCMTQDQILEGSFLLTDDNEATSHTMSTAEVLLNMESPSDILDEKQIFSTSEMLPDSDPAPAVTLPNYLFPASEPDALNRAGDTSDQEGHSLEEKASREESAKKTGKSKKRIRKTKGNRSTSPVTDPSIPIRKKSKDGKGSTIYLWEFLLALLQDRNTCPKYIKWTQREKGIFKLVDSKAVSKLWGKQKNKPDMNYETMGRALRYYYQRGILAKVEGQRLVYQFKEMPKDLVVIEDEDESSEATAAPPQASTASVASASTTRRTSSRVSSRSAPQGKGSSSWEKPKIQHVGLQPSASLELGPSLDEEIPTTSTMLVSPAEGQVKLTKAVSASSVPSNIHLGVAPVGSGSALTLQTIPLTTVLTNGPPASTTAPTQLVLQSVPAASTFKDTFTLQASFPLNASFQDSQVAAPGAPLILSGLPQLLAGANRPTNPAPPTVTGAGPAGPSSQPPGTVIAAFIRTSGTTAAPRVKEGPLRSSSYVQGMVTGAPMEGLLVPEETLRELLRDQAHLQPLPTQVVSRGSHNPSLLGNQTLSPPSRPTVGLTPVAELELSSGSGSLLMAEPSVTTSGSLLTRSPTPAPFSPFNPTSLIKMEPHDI
Outline: as §1

ERF = molecular target: T6, ERF (Homo sapiens, UniProt P50548 1-548)
T6 sequence: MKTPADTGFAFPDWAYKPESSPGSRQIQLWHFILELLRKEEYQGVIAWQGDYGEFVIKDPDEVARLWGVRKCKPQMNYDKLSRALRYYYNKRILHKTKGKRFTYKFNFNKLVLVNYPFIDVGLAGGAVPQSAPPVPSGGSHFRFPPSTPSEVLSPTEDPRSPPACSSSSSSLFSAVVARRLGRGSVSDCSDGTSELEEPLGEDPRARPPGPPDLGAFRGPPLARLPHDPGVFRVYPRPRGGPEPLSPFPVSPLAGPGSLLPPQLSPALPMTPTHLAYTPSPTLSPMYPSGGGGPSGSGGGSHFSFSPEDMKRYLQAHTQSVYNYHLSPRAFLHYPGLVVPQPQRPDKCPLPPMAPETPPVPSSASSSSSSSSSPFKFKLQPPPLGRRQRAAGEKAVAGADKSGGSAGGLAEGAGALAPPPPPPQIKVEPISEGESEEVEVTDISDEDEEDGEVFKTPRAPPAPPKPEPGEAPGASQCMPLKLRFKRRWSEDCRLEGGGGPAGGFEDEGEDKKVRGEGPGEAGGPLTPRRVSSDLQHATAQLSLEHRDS
Outline: as §1

ETS2 = molecular target: T7, ETS2 (Homo sapiens, UniProt P15036 1-469)
T7 sequence: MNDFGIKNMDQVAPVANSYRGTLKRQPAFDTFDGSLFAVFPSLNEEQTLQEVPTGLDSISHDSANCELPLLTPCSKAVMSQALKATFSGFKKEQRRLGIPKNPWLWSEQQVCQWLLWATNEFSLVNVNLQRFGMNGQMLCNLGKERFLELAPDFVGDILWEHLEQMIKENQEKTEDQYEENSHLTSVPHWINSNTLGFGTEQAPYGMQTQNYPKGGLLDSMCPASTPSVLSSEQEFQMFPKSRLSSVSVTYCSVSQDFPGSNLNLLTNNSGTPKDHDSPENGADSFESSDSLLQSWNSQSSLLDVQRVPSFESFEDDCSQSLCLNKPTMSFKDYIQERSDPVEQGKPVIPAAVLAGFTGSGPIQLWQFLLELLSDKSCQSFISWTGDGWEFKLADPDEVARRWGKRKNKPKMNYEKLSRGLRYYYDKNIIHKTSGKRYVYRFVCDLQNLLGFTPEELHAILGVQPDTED
Outline: as §1

SPDEF = molecular target: T8, SPDEF (Homo sapiens, UniProt O95238 1-335)
T8 sequence: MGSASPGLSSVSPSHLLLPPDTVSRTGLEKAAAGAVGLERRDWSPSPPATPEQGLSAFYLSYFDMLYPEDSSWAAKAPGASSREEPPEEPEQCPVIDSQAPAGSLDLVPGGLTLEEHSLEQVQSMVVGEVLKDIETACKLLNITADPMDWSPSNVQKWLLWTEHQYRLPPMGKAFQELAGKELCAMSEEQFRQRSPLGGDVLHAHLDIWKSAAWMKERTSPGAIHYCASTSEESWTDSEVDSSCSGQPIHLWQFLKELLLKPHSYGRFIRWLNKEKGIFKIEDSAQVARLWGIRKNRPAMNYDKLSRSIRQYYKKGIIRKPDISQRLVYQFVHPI
Outline: as §1

ETV6 = ETV6 (Homo sapiens, UniProt P41212 1-452)
Sequence of ETV6 (P41212 whole entry): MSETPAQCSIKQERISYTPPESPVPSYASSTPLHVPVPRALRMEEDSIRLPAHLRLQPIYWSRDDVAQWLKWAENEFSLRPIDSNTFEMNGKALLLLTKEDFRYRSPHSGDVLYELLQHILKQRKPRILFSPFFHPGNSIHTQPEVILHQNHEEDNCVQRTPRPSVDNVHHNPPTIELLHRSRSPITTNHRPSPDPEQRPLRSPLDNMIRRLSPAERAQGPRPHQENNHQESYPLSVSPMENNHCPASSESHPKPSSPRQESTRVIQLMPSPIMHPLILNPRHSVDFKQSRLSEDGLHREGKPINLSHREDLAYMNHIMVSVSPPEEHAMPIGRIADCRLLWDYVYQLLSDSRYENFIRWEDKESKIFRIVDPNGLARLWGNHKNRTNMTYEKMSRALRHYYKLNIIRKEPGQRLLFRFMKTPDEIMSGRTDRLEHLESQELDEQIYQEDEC
Outline: as §1

How did the binding signal (FLI1) turn out when ACATAG was run?
Its binding signal is 1.12 fold enrichment (6-mer frequency, TF over GST control).

What about the binding signal (GABPA) of the same sequence?
The binding signal was 1.03 fold enrichment (6-mer frequency, TF over GST control).

And the binding signal (ELF1)?
The binding signal was 1.07 fold enrichment (6-mer frequency, TF over GST control).

What about the binding signal (EHF) of the same sequence?
The binding signal was 1.07 fold enrichment (6-mer frequency, TF over GST control).

And the binding signal (SPIB)?
Its binding signal is 1.01 fold enrichment (6-mer frequency, TF over GST control).

And the binding signal (ELK3)?
The binding signal was 1.07 fold enrichment (6-mer frequency, TF over GST control).

And the binding signal (ETV5)?
Its binding signal is 1.08 fold enrichment (6-mer frequency, TF over GST control).

What about the binding signal (SPIC) of the same sequence?
Its binding signal is 1.02 fold enrichment (6-mer frequency, TF over GST control).

And the binding signal (ELF4)?
Its binding signal is 1.04 fold enrichment (6-mer frequency, TF over GST control).

What about the binding signal (ERF) of the same sequence?
Its binding signal is 1.11 fold enrichment (6-mer frequency, TF over GST control).

What about the binding signal (ETS2) of the same sequence?
Its binding signal is 1.05 fold enrichment (6-mer frequency, TF over GST control).

What about the binding signal (SPDEF) of the same sequence?
The binding signal was 1 fold enrichment (6-mer frequency, TF over GST control).

And the binding signal (ETV6)?
The binding signal was 1.07 fold enrichment (6-mer frequency, TF over GST control).
